The record followed here is the supplement of paper PMC13094657.

± gives the standard deviation of the averaged measurements.

The test system of the assay is MDA-MB-231. The assay is described as follows: kynurenine production, fold change vs DMSO IFNg/TNF control; higher = more kynurenine produced (less inhibition). The following applies: pre-treatment time: 18 h then 24 h IFNg/TNF. Put shortly:
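MDA-MB-231 cells (7 × 10^4/well, 96-well plates, seeded 24 h earlier) were pre-treated 18 h with each natural product in 0.1% DMSO, then stimulated 24 h with IFNγ (1 U/ml) and TNF (6.25 ng/ml) at 37°C. Supernatant kynurenine was read at 492 nm after trichloroacetic acid and p-dimethylaminobenzaldehyde treatment, against 0–100 μM standards. Kynurenine production is the fold change over cytokine-stimulated vehicle wells on the same plate, averaged over duplicate plates in the first screening round.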
On to `CC1(C)CC[C@]2(C(=O)O)CC[C@]3(C)C(=CC[C@@H]4[C@@]5(C)CC[C@H](O)[C@@](C)(CO)[C@@H]5CC[C@]43C)[C@@H]2C1` [Hederagenin] (compound dose: 10 uM), for which the kynurenine production stood at 1.07 ± 0.014.

Turning to `C[C@@H]1O[C@@H](O[C@H]2[C@H](OC(=O)[C@]34CCC(C)(C)C[C@H]3C3=CC[C@@H]5[C@@]6(C)C[C@H](O)[C@H](O[C@@H]7O[C@H](CO)[C@@H](O)[C@H](O)[C@H]7O)[C@](C)(CO)[C@@H]6CC[C@@]5(C)[C@]3(C)CC4)O[C@H](CO)[C@@H](O[C@@H]3OC[C@@H](O)[C@H](O)[C@H]3O)[C@@H]2O[C@@H]2OC[C@](O)(CO)[C@H]2O)[C@H](O)[C@H](O)[C@H]1O` [Polygalasaponin V] (compound dose: 10 uM), the kynurenine production amounted to 0.803 ± 0.068.

For the compound `CC(C)=CCCC(C)(OC1OC(CO)C(O)C(O)C1O)C1CCC2(C)C1C(O)CC1C3(C)CC(O)C(OC4OC(CO)C(O)C(O)C4OC4OC(CO)C(O)C(O)C4O)C(C)(C)C3CCC12C` (stereo not given) [Gypenoside XLVI] (compound dose: 10 uM), the kynurenine production is 0.812 ± 0.16. The same measure for `CC(CCC(OC1OC(COC2OC(CO)C(O)C(O)C2O)C(O)C(O)C1OC1OC(CO)C(O)C(O)C1O)C(C)(C)O)C1CCC2(C)C3CC=C4C(CCC(OC5OC(COC6OC(CO)C(O)C(O)C6O)C(O)C(O)C5O)C4(C)C)C3(C)C(=O)CC12C` (stereo not given) [11-oxo-mogroside V] (compound dose: 10 uM): 1.33 ± 0.053. In the case of `C=C1[C@H](OC(=O)C(C)C)[C@@H](O)[C@@H](OC(C)=O)C(C)(C)/C=C/[C@H](C)[C@H](OC(C)=O)[C@@]2(O)C[C@@](C)(OC(C)=O)[C@H](OC(=O)c3ccccc3)[C@@H]2[C@H]1OC(C)=O` [Jatrophane 4] (compound dose: 10 uM), the kynurenine production was found to be 0.7528 ± 0.0061.
